From PubChem BioAssay come the findings set out here.

Molecules are shown by their SMILES.

The nature of this assay: HepG2 liver cancer cell viability effects, profiling panel, resazurin fluorescence, 24 h, PK04 Diversity Set (AID 1172). Further: test concentration not given here. The settings on record: higher = more signal.
As for `C=C(/C(=C/C[C@H](OC(C)=O)c1ccc(CO)o1)c1cc(C(=O)OC)ccc1OC)C(C)C`, the z-score was -0.783.

For `COC(=O)[C@@]1(Cc2ccccc2)N=C(c2ccc(OCCCO)cc2)O[C@H]1c1ccccc1`, the z-score is -0.882.

`CC(C)C[C@@H]1NC(=O)[C@@H]2C[C@H](C(=O)NCc3ccc(F)cc3)[C@H](c3cccc(OCCO)c3)N2C1=O` displayed a z-score of 0.137.

Consider `O=C1c2ccccc2[C@](Cc2ccccc2I)(C(=O)NCCN2CCOCC2)[C@H](c2ccc(CO)cc2)N1C1CCCCC1`, for which the z-score was -0.16.

`O=C1c2ccccc2[C@](Cc2ccccc2I)(C(=O)NCCN2CCOCC2)[C@H](c2ccc(CO)cc2)N1Cc1ccccc1Cl`: the z-score is -0.322.

Consider `CC(C)C(=C=CC[C@@H](O)c1ccc(OCCO)cc1)C[C@@H](O)COCc1ccccc1`, for which the z-score worked out at 0.932.

`COC(=O)[C@]1(CCC(=O)OC(C)(C)C)N=C(c2ccc(OCCCO)cc2)O[C@@H]1c1ccccc1CN=[N+]=[N-]` came in with a z-score of -1.72.

The compound `NC(=O)NCC#Cc1ccc2c(c1)[C@]1(C(=O)N2)[C@H](c2ccccc2OCCO)N2[C@H](c3ccccc3)[C@H](c3ccccc3)OC(=O)[C@H]2[C@@H]1C(=O)Nc1nc2ccccc2s1` gave a z-score of 0.851.

Compound `C=CCC(OC(C)=O)[C@@H]1[C@@H](N(Cc2ccc(-c3ccccc3)cc2)C(=O)Cc2ccc(OC)cc2)c2cc(OCCCO)ccc2N1C(=O)Cc1ccc2ccccc2c1` (stereo not given in full) yielded a z-score of -0.978.

With `C=C(CCCC)C(=O)CC[C@@H](OC(=O)c1ccccc1-c1ccccc1C(=O)O)c1ccc(OCCO)cc1`, the z-score is -0.268.

For the compound `CCCC[C@@H]1C[C@H]1[C@@H](NC(=O)c1ccco1)c1ccccc1C(F)(F)F`, the z-score is -0.153.

For the compound `CCOC(=O)C[C@H]1[C@H](OC(=O)c2cc3ccccc3oc2=O)[C@@H](NC(=O)c2ccccc2)c2cc(OCCCO)ccc2N1C(=O)c1ccc2ccccc2n1`, the z-score is -0.359.

In turn, `CCN(CC)c1ccc(N2CC=CC34O[C@@H]5C=CCCOC(=O)C5[C@H]3C(=O)N(CCCCCCO)[C@@H]4C2=O)cc1` (stereo not given in full) yielded a z-score of 0.846.

`COC(=O)[C@@]1(Cc2ccccc2)[C@H]2c3cc(C(=O)N(C)C)n(Cc4ccsc4Br)c3C[C@H]2CN1C(=O)c1ccccc1` displayed a z-score of -1.77.

In the case of `COCCOC(=O)N1C(=O)[C@@]2(c3ccccc31)[C@H](c1ccccc1OCCO)N1[C@H](c3ccccc3)[C@H](c3ccccc3)OC(=O)[C@H]1[C@@H]2C(=O)N1CCN(c2ncccn2)CC1`, the z-score was -0.0332.

Compound `O[C@@H](Cc1ccccc1)[C@H]1C2C=CCCC=C2CN1Cc1cccc(Cl)c1` (stereo not given in full) displayed a z-score of 0.318.

For `COc1cc2c(cc1OC)CN(C(=O)[C@@H]1[C@H]3C(=O)O[C@H](c4ccccc4)[C@H](c4ccccc4)N3[C@H](c3ccccc3OCCO)[C@@]13C(=O)Nc1ccc(C#CCCO)cc13)CC2`, the z-score stood at 0.0986.

The compound `Cc1ccc(S[C@]2(C(=O)O)CC(=O)N(C(C)C)[C@@H]2c2ccc(CO)cc2I)cc1` had a z-score of 0.975.

Compound `O=C1O[C@H](c2ccccc2)[C@H](c2ccccc2)N2[C@H]1[C@@H](C(=O)N1CCCCCCC1)[C@]1(C(=O)Nc3ccc(C#CCCO)cc31)[C@H]2c1ccccc1OCCO` had a z-score of -0.118.

The compound `C=CCNC(=O)[C@@H]1[C@H]2C(=O)O[C@H](c3ccccc3)[C@H](c3ccccc3)N2[C@H](c2ccc(O)cc2)[C@@]12C(=O)N(C(=O)OCCOC)c1ccc(C#CCNC(N)=O)cc12` returned a z-score of -0.0359.

Regarding `O=C(c1ccccc1)N1C(=O)[C@@]2(Cc3ccccc31)N=C(c1ccc(OCCCO)cc1)O[C@H]2c1ccccc1`, the z-score is -1.01.

`C=C(/C(=C/C[C@H](OC(C)=O)c1ccccc1OCCO)c1cnc2ccccc2c1)C(C)C` yielded a z-score of -0.558.

On to `CC(C)C(CO)N1C(=O)[C@@H]2C3C(=O)OCCC/C=C\[C@H]3OC23C=CCN(CCN2CCOCC2)C(=O)[C@@H]13` (stereo not given in full), for which the z-score was -0.723.

Turning to `CCCC[C@H]1OB(O)C[C@H]2C1=C(COC)C[C@H]1C(=O)N(C)C(=O)[C@H]12`, the z-score was -0.627.

In the case of `COC(=O)[C@@]1(Cc2ccc(F)cc2)[C@H]2c3cc(C(=O)N(C)C)n(Cc4ccc(Cl)c(C(F)(F)F)c4)c3C[C@H]2CN1C(=O)c1ccccc1`, the z-score is -0.81.

Regarding `COc1ccc(CCNC(=O)[C@@]2(Sc3ccc(C)cc3)CC(=O)N(C3Cc4ccccc4C3)[C@@H]2c2ccc(CO)cc2I)cc1`, the z-score came to 0.0641.

In turn, `CCCC[C@H]1OB(O)C[C@H]2C1=C(COC)Cn1c(=O)n(-c3ccccc3)c(=O)n12` came in with a z-score of -0.248.

As to `CN(C)CCCCCCNC(=O)[C@@H]1C[C@@H]2C(=O)N[C@@H](Cc3ccccc3)C(=O)N2[C@@H]1c1ccc(O)cc1`, the z-score is -0.591.

Regarding `C=C(COC)/C(=C/C[C@H](OC(C)=O)c1ccc(CO)o1)c1cc(C(=O)OC)ccc1OC`, the z-score was -0.613.

`COC(=O)[C@@]1(Cc2ccc(OC)cc2)[C@@H]2C(=CC(=O)[C@H]2CC(=O)C(=O)N2CCCC2)CN1C(=O)c1ccccc1` showed a z-score of 1.82.

The compound `Cc1ccc(N2C(=O)c3ccccc3[C@@H](C(=O)NC3CC3)[C@@H]2c2ccc(CO)cc2)nc1` gave a z-score of -0.0178.

Turning to `COCCOC(=O)N1C(=O)[C@@]2(c3cc(C#CCC(C(=O)OC)C(=O)OC)ccc31)[C@H](C(=O)Nc1nc3ccccc3s1)[C@H]1C(=O)O[C@H](c3ccccc3)[C@H](c3ccccc3)N1[C@@H]2c1ccccc1OCCO`, the z-score was -0.397.

The compound `COCCOC(=O)N1C(=O)[C@@]2(c3cc(C#CCC(C(=O)OC)C(=O)OC)ccc31)[C@H](c1ccccc1OCCO)N1[C@H](c3ccccc3)[C@H](c3ccccc3)OC(=O)[C@H]1[C@@H]2C(=O)NC[C@H](O)c1ccccc1` yielded a z-score of -0.326.

Take `CCCC[C@@H]1C[C@H]1[C@@H](NC(=O)c1ccccc1)c1ccc(C(=O)OC)cc1`: the z-score was -0.186.

Turning to `O=C1[C@@]23C=C(Br)[C@H](C[C@@H]2CCOC3)[C@@]12CO2`, the z-score worked out at 0.165.
